Results filed as inconclusive are left out. The source made the active and inactive calls. Calls follow the shape of the dose curve; as a rule, active = well fitted cell-killing curve with a large enough effect; inconclusive = small, poorly fitted or top-dose-only effect, or effect the other way; inactive = no such curve, though single readings can be large or run the other way.
Assay: Quantitative High-Throughput drug screen in 47 multiple myeloma cell lines against the NCATS MIPE library collection: Karpas620_DSMZ cell viability assay (AID 1918959); also: nearly all actives have a fitted effect of over 30% in size;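 as to viability (% of DMSO): 100% = DMSO-only wells and 0% = cell-free media-only wells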
Settings: Karpas620 myeloma viability, CellTiter-Glo ATP luminescence, 48 h; series mostly up to 45.8 µM; viability (% of DMSO): at the top concentration
How it was run: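 qHTS of the MIPE 4.0 collection: 500 myeloma cells/well, 48 h drug exposure at 37C in 5% CO2, then CellTiter-Glo for 5 min at room temperature before luminescence reading.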
Potency is read from the fitted curve at half-maximal effect.

Row | SMILES | Potency | viability (% of DMSO)
1 | CC[C@@H]1C=C(C)C[C@H](C)C[C@H](OC)[C@H]2O[C@@](O)(C(=O)C(=O)N3CCCC[C@@H]3C(=O)O[C@H](C(C)=C[C@@H]3CC[C@H](Cl)[C@H](OC)C3)[C@H](C)[C@@H](O)CC1=O)[C@H](C)C[C@H]2OC | 13.2 µM (active) | 
2 | CC=CCC=CCCC(=O)[C@H]1O[C@@H]1C(N)=O | 16.6 µM (active) | 
3 | Clc1ccc(-c2nc3sccn3c2C=NOCc2ccc(Cl)c(Cl)c2)cc1 |  | 93.8% (inactive)
4 | C=C1C(=O)OC2C=C(C)CCC=C(C)CCC12 (stereo not given) | 14.8 µM (active) | 
5 | CO[C@H]1C[C@@H]2CC[C@@H](C)[C@@](O)(O2)C(=O)C(=O)N2CCCC[C@@H]2C(=O)O[C@H]([C@H](C)C[C@@H]2CC[C@H](OC(=O)C(C)(CO)CO)[C@H](OC)C2)CC(=O)[C@H](C)C=C(C)[C@@H](O)[C@@H](OC)C(=O)[C@H](C)C[C@H](C)C=CC=CC=C1C | 9.35 µM (active) | 
6 | C=CCc1ccc(O)c(-c2ccc(O)c(CC=C)c2)c1 | 26.4 µM (active) | 
7 | COc1ccc(-c2oc3c(CC=C(C)C)c(OC4O[C@H](CO)[C@@H](O)[C@H](O)[C@@H]4O)cc(O)c3c(=O)c2OC2O[C@@H](C)[C@H](O)[C@@H](O)[C@@H]2O)cc1 (stereo not given in full) | 11.8 µM (active) | 
8 | Nc1ncnc2c1ncn2[C@@H]1O[C@H](CO)C[C@@H]1O |  | 98.6% (inactive)
9 | CC[C@H]1OC(=O)[C@H](C)C(=O)[C@H](C)[C@@H](O[C@H]2O[C@H](C)C[C@H](N(C)C)[C@@H]2O)[C@](C)(OC)C[C@@H](C)C(=O)[C@H](C)[C@H]2N(CCCCn3cnc(-c4cccnc4)c3)C(=O)O[C@]12C |  | 98.6% (inactive)
10 | Nc1ncnc2c1ncn2[C@@H]1O[C@@H](CO)[C@H](O)[C@H]1O |  | 114% (inactive)
11 | CCC(=O)NC[C@H](Cc1ccc(OCCc2nc(-c3ccccc3)oc2C)cc1)NC(C)=CC(=O)c1ccc(C(F)(F)F)cc1 |  | 103% (inactive)
12 | O=C1NC(=O)C(=Cc2ccc(-c3ccc(F)cc3)o2)S1 |  | 95.5% (inactive)
13 | CC(=O)O[C@]1(C(C)=O)CC[C@@H]2[C@@H]3C[C@H](C)C4=CC(=O)CC[C@]4(C)[C@H]3CC[C@@]21C |  | 99.9% (inactive)
14 | COc1ccc2c3c1OC1C[C@@H](O)C=C[C@@]31CCN(C)C2 (stereo not given in full) |  | 98.1% (inactive)
15 | Cn1cc(C=C2C(=O)Nc3cccnc32)c2ccccc21 |  | 76.2% (inactive)
16 | O=C1NC(=O)C(=Cc2ccc3nccnc3c2)S1 | 3.63 µM (active) | 
17 | CNC(=O)c1ccccc1Sc1ccc2c(C=Cc3ccccn3)n[nH]c2c1 | 0.264 µM (active) | 
18 | CC[C@]1(O)C[C@@H]2CN(CCc3c([nH]c4ccccc34)[C@@](C(=O)OC)(c3cc4c(cc3OC)N(C=O)[C@@H]3C45CCN4CC=C[C@](CC)([C@H]45)[C@@H](OC(C)=O)[C@]3(O)C(=O)OC)C2)C1 (stereo not given in full) |  | 109% (inactive)
19 | NC(=O)NN=Cc1ccc([N+](=O)[O-])o1 | 18.7 µM (active) | 
20 | NC1=N[C@@]2(c3cc(NC(=O)c4ccc(F)cn4)ccc3F)COC[C@@H]2CS1 | 0.418 µM (active) | 
21 | Nc1nc(F)nc2c1ncn2[C@@H]1O[C@H](COP(=O)(O)O)[C@@H](O)[C@H]1O | 18.7 µM (active) | 
22 | Clc1ccc(CCC(Cn2ccnc2)Sc2c(Cl)cccc2Cl)cc1 (stereo not given) | 18.7 µM (active) | 
23 | COCCCCC(=NOCCN)c1ccc(C(F)(F)F)cc1 |  | 102% (inactive)
24 | CC1(C)Cc2c(sc(NC(=S)NC(=O)c3ccccc3)c2C(=O)O)CO1 | 5.9 µM (active) | 
25 | CCCCCN(C)CCC(O)(P(=O)(O)O)P(=O)(O)O |  | 111% (inactive)
26 | Cc1c[nH]c(C=C2C(=O)Nc3ccccc32)c1CCC(=O)O |  | 101% (inactive)
27 | Cc1cc(OCCCc2c(C(=O)O)n(Cc3cccnc3)c3c(-c4c(COc5ccc(N6CCN([S+](C)(=O)[O-])CC6)cc5)nn(C)c4C)cccc23)cc(C)c1Cl |  | 101% (inactive)
28 | O=c1ccn([C@@H]2O[C@H](CO)[C@H](O)[C@H]2O)c(=O)[nH]1 |  | 95.6% (inactive)
29 | O=C(O)C=Cc1ccc(O)c(O)c1 | 20.9 µM (active) | 
30 | COC(=O)C1=CO[C@@H](O)[C@@H]2C(CO)=CC[C@@H]12 | 23.5 µM (active) | 

— PubChem BioAssay (NCATS)
